This note sets out measurements from PubChem BioAssay.

Structures are written as SMILES.

For this experiment, the target named is Pro-neuregulin-1, membrane-bound isoform (Homo sapiens) (UniProt Q02297). The experiment can be described thus: small molecules binding neuregulin-1 protein – biochemical, small-molecule microarray, fluorescence 635/667, psychiatric disease protein project, primary screen (AID 1075).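 Further: score combines 667 nm spot fluorescence with signal to noise.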 The conditions noted are these: NRG1 binding, 635 nm fluorescence, higher = more signal.
Chain of Pro-neuregulin-1, membrane-bound isoform (Homo sapiens) (Q02297 whole entry, looked up, canonical isoform): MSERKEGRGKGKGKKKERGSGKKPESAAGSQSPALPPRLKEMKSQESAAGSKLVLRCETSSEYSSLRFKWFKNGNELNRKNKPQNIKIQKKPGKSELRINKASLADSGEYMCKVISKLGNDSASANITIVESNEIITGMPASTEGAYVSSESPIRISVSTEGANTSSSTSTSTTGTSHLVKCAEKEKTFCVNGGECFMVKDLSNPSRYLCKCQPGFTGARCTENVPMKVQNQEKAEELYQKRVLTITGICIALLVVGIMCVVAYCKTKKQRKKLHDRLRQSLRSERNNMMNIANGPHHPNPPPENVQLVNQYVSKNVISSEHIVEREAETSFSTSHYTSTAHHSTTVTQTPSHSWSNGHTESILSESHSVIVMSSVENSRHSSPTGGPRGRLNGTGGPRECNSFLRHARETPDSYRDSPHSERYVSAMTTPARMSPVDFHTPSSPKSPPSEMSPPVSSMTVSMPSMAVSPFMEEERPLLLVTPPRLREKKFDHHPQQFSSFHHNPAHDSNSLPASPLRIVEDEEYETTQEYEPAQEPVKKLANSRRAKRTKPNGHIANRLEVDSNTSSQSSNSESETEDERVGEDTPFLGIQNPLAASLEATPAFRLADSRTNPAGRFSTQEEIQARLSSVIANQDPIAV
As for `CCOC(=O)C=Cc1cc(F)ccc1O`, the composite z-score is -0.0469.

The compound `[N-]=[N+]=Nc1ccccc1[C@@H]1OC(c2ccc(OCCCO)cc2)=N[C@]1(Cc1ccccc1)C(=O)NCc1ccccc1` gave a composite z-score of 1.6.

`Cc1ccccc1C(O)C1C=CC2C(=O)NC(=O)C2N1Nc1ccc(Cl)cc1Cl` (stereo not given) gave a composite z-score of 1.73.

`COc1ccc([Si](C)(C)[C@H]2[C@H](CCO)O[C@@]3(C(=O)N(Cc4ccccc4)c4ccc(N5CCOC5=O)cc43)[C@@H]2C)cc1` gave a composite z-score of 0.872.

For `COCC1C2CC[C@H]3C(OCc4ccc(OC)cc4)OC[C@]4(C)[C@H]3C2=C(CN4C(=O)OC(C)(C)C)[C@H](C)C1COC` (stereo not given in full), the composite z-score amounted to 1.73.

`COCCOC(=O)N1C(=O)[C@@]2(c3cc(C#CC4(O)CCCCCC4)ccc31)[C@H](C(=O)N1CCN(c3ncccn3)CC1)[C@H]1C(=O)O[C@H](c3ccccc3)[C@H](c3ccccc3)N1[C@@H]2c1ccccc1OCCO`: the composite z-score amounted to 0.239.

Turning to `COc1ccc(C(=O)Nc2cccc(CN3C(=O)[C@@]4(O[C@@H](CC(=O)N(CCO)Cc5ccccc5)[C@H]([Si](C)(C)c5ccc(OC)cc5)[C@H]4C)c4ccccc43)c2)cc1`, the composite z-score was 0.585.

Turning to `COCCOC(=O)N1C(=O)[C@@]2(c3cc(C#CCNC(N)=O)ccc31)[C@H](c1ccc(O)cc1)N1[C@H](c3ccccc3)[C@H](c3ccccc3)OC(=O)[C@H]1[C@@H]2C(N)=O`, the composite z-score was -0.702.

In turn, `O=C1C2C=CC(C(O)c3cccc(O)c3)N(Nc3ccccc3)C2C(=O)N1c1ccccc1` (stereo not given) returned a composite z-score of 0.977.

`COc1ccc([Si](C)(C)[C@@H]2[C@@H](CC(=O)N3Cc4ccccc4C[C@H]3CO)O[C@]3(C(=O)N(c4ccccc4)c4ccccc43)[C@H]2C)cc1`: the composite z-score was determined as 2.35.

Compound `COc1ccc(C(O)C2C=CC3C(=O)N(c4ccccc4)C(=O)C3N2Nc2ccccc2F)cc1` (stereo not given) displayed a composite z-score of 1.8.

`COCCOC(=O)N1C(=O)[C@@]2(c3cc(C#CCC(C(=O)OC)C(=O)OC)ccc31)[C@H](c1ccc(O)cc1)N1[C@H](c3ccccc3)[C@H](c3ccccc3)OC(=O)[C@H]1[C@@H]2C(=O)NC[C@H](O)c1ccccc1` returned a composite z-score of 1.12.

In turn, `COCC(=C=CC[C@H](O)c1cccc(OCCO)c1)C[C@H](O)COCc1ccccc1` came in with a composite z-score of 1.51.

As to `C=C(C)[C@@H]1CC=C(C(O)C2C=CC3C(=O)N(c4ccccc4)C(=O)C3N2Nc2ccc(C#N)cc2)CC1` (stereo not given in full), the composite z-score stood at 1.81.

`COc1ccc(NC(=O)O[C@H]2[C@@H]3OC(=O)[C@H](Cc4cccc(Br)c4)C/C=C/C[C@@H](Cc4cccc(Br)c4)C(=O)O[C@H]3[C@@H](OC)O[C@@H]2CO)cc1`: the composite z-score came out at 0.558.

For the compound `C=C(/C(=C/C[C@H](OC(=O)c1ccncc1)c1cccc(OCCO)c1)c1cnc2ccccc2c1)C(C)C`, the composite z-score was determined as 1.07.

Compound `CS(=O)(=O)CCOC(=O)C1=CC(CCCO)=CC(C2CC2)N(Cc2cccc(OC(F)(F)F)c2)C=C1C(=O)OCCS(C)(=O)=O` (stereo not given) displayed a composite z-score of 1.07.

`NC(=O)[C@H]1[C@@H]2C(=O)O[C@@H](c3ccccc3)[C@@H](c3ccccc3)N2[C@@H](c2ccc(O)cc2)[C@]12C(=O)Nc1ccc(C#CC3=CCCCC3)cc12`: the composite z-score was 1.22.

In the case of `[N-]=[N+]=NCc1ccccc1[C@@H]1OC(c2ccc(OCCCO)cc2)=N[C@]1(Cc1ccccc1)C(=O)NCCN1CCOCC1`, the composite z-score was determined as 1.25.

As to `COc1cc(C(O)C2C=CC3C(=O)N(Cc4ccccc4)C(=O)C3N2n2cnnc2)cc(OC)c1OC` (stereo not given), the composite z-score amounted to 0.332.

Take `C=CCN1C(=O)[C@@]2(O[C@@H](CCO)[C@H]([Si](C)(C)c3ccc(OC)cc3)[C@H]2C)c2cc(N3CCOC3=O)ccc21`: the composite z-score is 1.21.

Compound `CC(C)[C@H]1NC(=O)[C@@]23C(=O)N[C@@H](Cc4ccccc4)C2[C@H](C)[C@@]2(C)O[C@H]2C3/C=C/C/C=C\CNC(=O)[C@H](Cc2ccccc2)NC1=O` (stereo not given in full) had a composite z-score of 0.781.

`O=C1C2C=CC(C(O)c3ccco3)N(Nc3ccccc3)C2C(=O)N1c1ccccc1` (stereo not given) came in with a composite z-score of 0.944.

Turning to `CC(C)C[C@@H]1NC(=O)[C@@]23C(=O)N[C@@H](Cc4ccccc4)C2[C@H](C)[C@@]2(C)O[C@H]2C3/C=C/C/C=C\CNC(=O)[C@@H](C)NC1=O` (stereo not given in full), the composite z-score was 1.1.

With `CCN(CC)c1ccc(N2CC=CC34O[C@@H]5/C=C\CCC(C)OC(=O)C5[C@H]3C(=O)N(C(C)CO)[C@@H]4C2=O)cc1` (stereo not given in full), the composite z-score was found to be 0.168.

Compound `CO[C@H]1O[C@H](CO)[C@@H](OC(=O)c2ccc(Br)cc2)[C@@H]2OC(=O)[C@H](Cc3ccccc3)C/C=C/C[C@@H](Cc3ccccc3)C(=O)O[C@@H]12` had a composite z-score of 1.64.

With `CC(C)C(CO)N1C(=O)[C@@H]2[C@H]3C(=O)OCC=C[C@H]3OC23C=CCN(C(C)(C)C)C(=O)[C@@H]13` (stereo not given in full), the composite z-score is -0.807.

`[N-]=[N+]=Nc1ccccc1C[C@]1(C(=O)O)N=C(c2ccc(OCCCO)cc2)O[C@H]1c1ccccc1N=[N+]=[N-]` came in with a composite z-score of 1.

Compound `C=C(/C(=C/C[C@@H](OC(=O)c1ccncc1)c1cccc(OCCO)c1)c1cnc2ccccc2c1)C(C)C` gave a composite z-score of 0.788.

As to `CCCNC(=O)[C@@]1(Sc2ccc(C)cc2)CC(=O)N(C(C)C)[C@@H]1c1ccc(CO)cc1I`, the composite z-score is 1.98.

Consider `C=CCNC(=O)[C@@H]1[C@H]2C(=O)O[C@H](c3ccccc3)[C@H](c3ccccc3)N2[C@H](c2ccc(OCCO)cc2)[C@@]12C(=O)N(C(=O)OCCOC)c1ccc(C#CCCO)cc12`, for which the composite z-score stood at 1.24.

In the case of `CCCCCCCCCCC(O)C1C=CC2C(=O)N(c3ccccc3)C(=O)C2N1Nc1ccccc1F` (stereo not given), the composite z-score was 1.22.

Regarding `COC(=O)C1N=C(c2ccc(OCCCO)cc2)N(c2ccccc2)O1` (stereo not given), the composite z-score is 1.1.

In the case of `COC(=O)[C@@]1(Cc2ccc(F)cc2)[C@H]2c3cc(C(=O)N4CCCC4)n(C)c3C[C@H]2CN1C(=O)c1ccccc1`, the composite z-score was 2.15.

Regarding `O=C1C2C=CC(C(O)C=Cc3ccc([N+](=O)[O-])cc3)N(Nc3ccccc3)C2C(=O)N1c1ccccc1` (stereo not given), the composite z-score came to 1.7.
